# The list is not random: actives were taken first. Their share in the collection is about 2.7%.
# CFTR F508del cor – CFTR F508del correction in bronchial cells; actives 0.36% (n = 350,000); activity (quench increase), % at 7.58 µM; CFBE cells, YFP halide quenching; stimulated with forskolin plus potentiator P3; % fluorescence drop versus neutral controls;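 active = mean added fluorescence quench of at least 8% versus neutral control, with both replicates also reaching 8%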;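 note: cells transiently co-express mutant CFTR-F508del with the halide-sensitive YFP; corrector assay measuring rescue of mutant channel to the surface after 24 h compound exposure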
# PAX8 inh HTS – lowers PAX8-driven luciferase in RMG-I cells | RMG-I TPO-luciferase reporter, SteadyGlo, 24 h | actives 1.2% (n = 360,000) | inhibition, % at 12.6 µM;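 active = mean replicate inhibition at least 60% with every replicate also reaching 60%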;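 note: luciferase light reporting Pax8 driven TPO promoter activity; plate controls were median of neutral control wells for no effect and mitoxantrone controls for full effect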
# Env fusion inh – inhibitors of HIV Env-mediated cell fusion. HeLa-JRFL Env/CEM21 cell fusion, luciferase. inhibition, % at 12.3 µM. actives 1.1% (n = 360,000). AID 651610;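 active = mean replicate inhibition score of at least 50 and every replicate individually at or above 50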;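 note: 0% = plate neutral controls and 100% = maraviroc near 300 nM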
# GSIS activator – primary screen for activators of insulin secretion dependent on glucose, INS-1E cells, GLuc reporter luminescence. actives 0.61% (n = 370,000). INS-1E GLuc reporter insulin secretion, 2-3 h. activation, % at 16.6 µM. AID 743287;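 active = lowest replicate activation of at least 40%, so every replicate reaches that level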;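 note: 0% = median of neutral control wells and 100% = median of IBMX positive control wells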
# EWS-Fli inh – inhibitors of EWS/Fli oncoprotein transcriptional activity; A673 NR0B1-luciferase reporter, viability-normalised; inhibition, % at 12.6 µM; actives 0.67% (n = 350,000); AID 651661;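 active = mean inhibition of at least 50% after viability correction, with every replicate also passing that limit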;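 note: firefly luciferase signal divided by Alamar Blue viability fluorescence both relative to DMSO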
# PGC1a acetyl inh – lowers PGC1a acetylation signal in U2OS cells; AlphaScreen anti-acetyl-lysine; with virally co-expressed GCN5 acetyltransferase; inhibition, % at 15.6 µM; actives 0.17% (n = 350,000); AID 651687;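 active = every replicate shows inhibition of at least 40%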;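 note: 0% = neutral control wells and 100% = positive control wells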
# * marks the source's active call; other numbers are inactive results; ? = inconclusive; nt = not tested or not shown; [ ] = remark or other dose.
SMILES,CFTR F508del cor,PAX8 inh HTS,Env fusion inh,GSIS activator,EWS-Fli inh,PGC1a acetyl inh
Nc1nc(N)c2cc(S(=O)(=O)c3cccc(C(F)(F)F)c3)ccc2n1,3.1,28.5,4.6,4.5,14.5,0.3
O=C(NC(=S)NC1CCSC1=O)c1ccccc1Cl (configuration not stated),nt,-16.6,-7.8,nt,nt,-1.1
CC(C)CC#Cc1ccc2c(c1)O[C@@H](CN(C)C(=O)c1ccccc1F)[C@H](C)CN([C@@H](C)CO)S2(=O)=O,-0.3,nt,?,-32.2,26.0,5.1
CCCCOC(=O)c1cc(-c2ccc(/C=N/n3cnnc3)o2)ccc1Cl,nt,nt,-17.7,57.9*,nt,4.6
CCOc1ccc(C(=O)NCC(=O)OCCN2C(=O)c3ccccc3C2=O)cc1OCC,-0.2,-0.4,nt,57.0*,2.0,nt
COc1ccc2cc(C=NS(=O)(=O)c3ccc(C)cc3)n(C)c2c1,5.6,-8.4,58.6*,8.1,1.8,8.9
CCCCN(CCCC)C(=O)C1(P(=O)(c2ccccc2)c2ccccc2)CCC1,-0.1,12.5,60.3*,-29.6,25.8,12.1
Clc1ccc(-c2cc(CN3CCOCC3)no2)cc1,1.4,-85.3,-22.7,147.1*,-18.8,nt
COC(=O)c1ccc2c(c1)NC(=O)CS2,-0.9,16.2,-8.3,9.1,-1.7,7.8
Cc1ccc(S(=O)(=O)Nc2cccc3c2O[C@H](CN(C)Cc2ccc(Cl)c(Cl)c2)[C@H](C)CN([C@H](C)CO)C3=O)cc1,2.2,1.0,85.2*[16.7 µM],-2.8,-5.6,-20.2
C[C@H]1CCCCO[C@H](CN(C)C(=O)C2CCCCC2)[C@@H](C)CN([C@@H](C)CO)C(=O)c2cc(NC(=O)Nc3ccc(F)cc3)ccc2O1,-2.6,84.6*,7.1[16.7 µM],-12.1,9.1,12.6
CCOC(=O)/C=c1\sc2n(c1=O)CCN=2,nt,nt,-26.6,47.6*,nt,5.1
O=C(O)CCC(NC(=O)c1ccc(Cl)cc1)C(=O)O (configuration not stated),2.3,-4.5,11.6,12.9,-5.9,nt
C[C@@H]1CCCCO[C@H](CN(C)S(=O)(=O)c2ccc(F)cc2)[C@H](C)CN([C@@H](C)CO)C(=O)c2cc(NC(=O)Nc3ccc(C(F)(F)F)cc3)ccc2O1,0.1,58.1,37.1[16.7 µM],26.7,-8.1,0.1
O=C(CCc1ccccc1)c1ccc2c(c1)OCCCO2,nt,nt,-79.7,nt,nt,nt
N#Cc1c(N)n(C2OC(CO)C(O)C2O)c2ncnc(N)c12 (configuration not stated),-3.1,108.7*,84.1*,nt,27.1,nt
O=C(C[C@H]1CC[C@@H]2[C@H](COC[C@H](O)CN2C(=O)Cc2ccccc2)O1)NC1CCC1,-1.5,-37.2,nt,-2.3,-9.1,4.0
CCCC#Cc1cnc2c(c1)C(=O)N([C@@H](C)CO)C[C@@H](C)[C@@H](CN(C)C(=O)c1cccnc1)O2,-1.3,nt,4.4[16.7 µM],-4.3,5.5,3.9
N#C[C@H]1[C@@H](c2ccccc2-c2ccc(F)cc2)[C@H](CO)N1C(=O)Cc1ccccc1,1.2,8.4,nt,-14.9,12.3,6.5
O=C(COc1ccc(Cl)cc1)NCCS(=O)(=O)N1CCN(c2ccccc2F)CC1,-1.5,18.3,-0.3,40.6*,-5.7,7.6
O=C(O)C1(P(=O)(c2ccccc2)c2ccccc2)CCCC1,-1.8,-10.5,-25.3,nt,2.9,9.4
O=C(Nc1nc2ccccc2[nH]1)c1ccccc1OC(F)F,1.4,-5.9,-95.8,12.2,nt,nt
COc1ccccc1-c1ccc2c(c1)O[C@@H](CN(C)S(=O)(=O)c1ccc(C)cc1)[C@@H](C)CN([C@H](C)CO)S2(=O)=O,0.3,3.1,28.0[16.7 µM],5.3,-6.5,-13.3

# Compound activity from PubChem.
